Hit rate of the full screen: of about 400,000 compounds, about 13,000 (3.2%) were called active. About 18% were inconclusive and are not listed. Calls follow the shape of the dose curve; as a rule, active = well fitted cell-killing curve with a large enough effect; inconclusive = small, poorly fitted or top-dose-only effect, or effect the other way; inactive = flat fitted curve, though single readings scatter. The full list was thinned out, with actives kept by preference.
Test: qHTS assay for MDR1-selective chemotherapeutics: Primary screen using the drug-selected MDR subline cells KB-V1; also: nearly all actives have a fitted effect of over 60% in size
Settings: KB-V1 MDR cells viability, CellTiter-Glo, 72 h; series mostly up to 46.1 µM; activity change, negative = cytotoxicity: at the top concentration
Summary of the method: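 KB-V1, DMEM (no phenol red) + 10% FBS; cpd pin-transferred, titration series; 72 h, 37 degrees C; CellTiter-Glo, luminescence. Data normalized, curve-fit.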
% is scaled to controls: 0 for no effect and ±100 for the full control effect; potency is read from the fitted curve at half-maximal effect.

| SMILES | activity change, negative = cytotoxicity | Potency |
| --- | --- | --- |
| COc1ccc(N2C(=O)CSC23C(=O)N(Cc2cccc(F)c2)c2ccccc23)cc1Cl (configuration not stated) |  | 16.4 µM (active) |
| COCCn1c(C)cc(C2=NNC(=Nc3ccc(F)cc3)SC2)c1C |  | 10.3 µM (active) |
| Cc1nn(Cc2ccc(C(=O)N3N=C(C(F)F)CC3(O)C(F)F)cc2)c(C)c1[N+](=O)[O-] (configuration not stated) |  | 8.2 µM (active) |
| O=[N+]([O-])c1ccc(N2CCSCC2)cc1O | 0% (inactive) |  |
| CCC(=O)N1CCc2cc(Br)cc(S(=O)(=O)CCC(=O)NCc3ccccc3OC)c21 | 24.4% (inactive) |  |
| Cc1ccc(S(=O)(=O)N[C@H](CO)C(C)C)cc1 | -2.47% (inactive) |  |
| CC(C)Nc1ncnc2c1nnn2Cc1ccccc1 | -10.4% (inactive) |  |
| N#Cc1ccccc1NC(=O)c1cccc(COc2ccc(Cl)cc2Cl)c1 | 0.166% (inactive) |  |
| COc1ccc(-c2cc(NC=O)c3ncc(-c4cccc(C(=O)N(C)C)c4)n3c2)c(OC)c1 | 6.08% (inactive) |  |
| O=C(NN=Cc1ccc2c(c1)CCC2)c1ccccc1O | -0.911% (inactive) |  |
| COC(=O)c1sc2ncccc2c1-n1c(C)ccc1C | 6.85% (inactive) |  |
| Cc1ccc2nc(NCCCNC(=O)c3cnccn3)c(C#N)cc2c1 | 0.0278% (inactive) |  |
| COc1cc(C(=O)Nn2c(CC(C)C)nc3ccccc3c2=O)cc(OC)c1OC | -5.04% (inactive) |  |
| O=C(C[n+]1ccncc1)c1ccc2c(c1)CCCC2 | 4.87% (inactive) |  |
| COc1cc2ccccc2cc1C(=O)Nc1ccc(NC(=O)c2cccs2)cc1 | -0.19% (inactive) |  |
| Cc1nnc(NC(=O)C(c2ccccc2)c2ccccc2)s1 | -26.8% (inactive) |  |
| Cc1cc(C(=O)OCC(=O)N2C(C)CCCC2C)c2ccccc2n1 (configuration not stated) | -17.1% (inactive) |  |
| Cc1cc(O)ccc1-c1cnc2ccccc2n1 |  | 14.6 µM (active) |
| S=c1[nH]c(=S)c2n[nH]nc2[nH]1 | -23.8% (inactive) |  |
| CCn1c(=O)c(=O)n(CC)c2cc(N3CCCCC3)c(NC(=O)c3cccc(F)c3)cc21 | -3.16% (inactive) |  |
| Cc1cc(Cl)ccc1OCCCC(=O)Nc1cccc(-n2cnnn2)c1 | -0.681% (inactive) |  |
| Oc1ccccc1N1CCN(c2ncnc3sc(-c4ccccc4)cc23)CC1 | 2.18% (inactive) |  |
| COc1cccc(NC(=O)CSC2=Nc3ccccc3C3=NC(CC(=O)NC4CCCCC4)C(=O)N23)c1 (configuration not stated) | 2.59% (inactive) |  |
| Cc1ccc(-c2nc3cccc(C)n3c2Nc2ccc3c(c2)OCCO3)cc1 | -6.68% (inactive) |  |

| SMILES | activity change, negative = cytotoxicity | Potency |
| --- | --- | --- |
| O=C(Nc1cc(F)ccc1F)c1ccc2c(=O)n3c(nc2c1)CCC3 | 1.07% (inactive) |  |
| COc1ccc(C(=O)NCC(c2ccc(N(C)C)cc2)N2CCc3ccccc32)c(OC)c1 (configuration not stated) | 14.2% (inactive) |  |
| CCCN(CCC)S(=O)(=O)c1cc2c(cc1Br)CCN2C(=O)CC |  | inactive |
| COc1ccccc1N1CCN(c2ncnc3onc(-c4cccc(Cl)c4)c23)CC1 | 5.03% (inactive) |  |
| N=C1C(c2nc3ccccc3s2)=C(O)CN1NC(=O)c1ccc([N+](=O)[O-])cc1 |  | 18.4 µM (active) |
| O=C(Cn1nnc(-c2ccc3c(c2)OCO3)n1)NCc1ccco1 | 17.1% (inactive) |  |
| CCCNC(=O)CSc1nc(Cc2ccccc2)nc2ccccc12 | -19.6% (inactive) |  |
| CCCn1nc(NS(=O)(=O)c2ccccc2)c2cc3cc(C)ccc3nc21 |  | 14.6 µM (active) |
| COc1cc(OC)cc(C(=O)N[C@H](C(=O)NNC(=O)c2ccc(Br)cc2)C(C)C)c1 | -1.18% (inactive) |  |
| CCOc1ccc(S(=O)(=O)c2cn(Cc3ccc(OC)cc3)c3ccc(F)cc3c2=O)cc1 | 7.8% (inactive) |  |
| COc1cc(C(=O)OCCCN2CCOCC2)cc(OC)c1OC | -11.7% (inactive) |  |
| CC(C)NC(=O)C1(C)CCCCN1Cc1cccc(C(F)(F)F)c1 (configuration not stated) | -13.8% (inactive) |  |
| COC(=O)C[C@@H]1C=C[C@@H](NC(=O)c2ccc3c(c2)OCO3)[C@@H](CO)O1 | 2.17% (inactive) |  |
| COc1cc2c(cc1OC)CN(C(=O)c1cc(=O)c3ccccc3o1)CC2 |  | 2.91 µM (active) |
| Cc1cccc(/C=N/NC(=O)CNc2cccc3ccccc23)n1 |  | 14.6 µM (active) |
| COc1cccc(CNC(=O)CN2C(=O)NC(Cc3ccccc3)(c3ccccc3)C2=O)c1 (configuration not stated) | -1.58% (inactive) |  |
| CS(=O)(=O)N1CCN(c2ccc(C(=O)NC3C4CC5CC(C4)CC3C5)cc2[N+](=O)[O-])CC1 (configuration not stated) |  | 11.6 µM (active) |
| O=C(CSc1ncn[nH]1)Nc1nc2c(F)c(F)c(F)cc2s1 | 13.1% (inactive) |  |
| Cc1ccc(C)c2sc(NC(=O)c3ccc(S(=O)(=O)N4CCCC4)cc3)nc12 | 8.13% (inactive) |  |
| COc1cccc(CNC(=O)Cc2csc3nc(-c4ccccc4)cn23)c1 | 2.91% (inactive) |  |
| CN1OC[C@@H]2CN(C(=O)c3cccc4ccccc34)[C@H](c3ccc(N4CCCCC4)cc3)C[C@@H]21 | 22.9% (inactive) |  |
| CC1CCN(c2ccc3c(c2)S(=O)(=O)c2cc(C(=O)O)ccc2C3=O)CC1 | -17.6% (inactive) |  |
| COc1ccc(C(=O)C(OP(=O)(OC)OC)c2ccccc2OC)cc1 (configuration not stated) | -16.5% (inactive) |  |
